Consider 95 compounds from PubChem BioAssay AID720540 (National Center for Advancing Translational Sciences (NCATS), 2013).

Among all 1,300 compounds or so, about 460 (35%) were called active. Not shown: some 39% with an inconclusive outcome. Calls come from the whole dose curve; as a rule, active = well fitted inhibition curve with a large enough effect; inconclusive = small, poorly fitted or top-dose-only effect; inactive = flat fitted curve, though single readings scatter. This is one part of the list.
Potency is the fitted concentration of half-maximal effect.

The assay deals with Protein phosphatase EYA2 (Homo sapiens) (UniProt O00167). Kind of assay: qHTS for Inhibitors of the Phosphatase Activity of Eya2: Confirmatory Assay for Cherry-picked Compounds. Note: nearly all actives have a fitted effect of over 65% in size. Particulars: purified EYA2 phosphatase activity, qHTS confirmation; series mostly up to 46.1 µM. The source says: The Eya protein family is an essential co-activator of the Six1 transcription factor. Six1 is a developmental gene that is abnormally re-expressed in a large percentage of breast cancers. This over-expression plays a causal role in the initiation and metastatic development of breast cancers. The Eya family of protein is also found to contain a unique HAD phosphatase domain with protein tyrosine phosphatase activity which can potentially play a role in Six1-mediated breast tumorigenesis. Recently, Eya2 is found to dephosphorylate the histone variant H2AX and direct cells towards DNA repair instead of apoptosis in the event of DNA damage.
Sequence of Protein phosphatase EYA2 (Homo sapiens) (O00167 whole entry, looked up, the tested form may be a part): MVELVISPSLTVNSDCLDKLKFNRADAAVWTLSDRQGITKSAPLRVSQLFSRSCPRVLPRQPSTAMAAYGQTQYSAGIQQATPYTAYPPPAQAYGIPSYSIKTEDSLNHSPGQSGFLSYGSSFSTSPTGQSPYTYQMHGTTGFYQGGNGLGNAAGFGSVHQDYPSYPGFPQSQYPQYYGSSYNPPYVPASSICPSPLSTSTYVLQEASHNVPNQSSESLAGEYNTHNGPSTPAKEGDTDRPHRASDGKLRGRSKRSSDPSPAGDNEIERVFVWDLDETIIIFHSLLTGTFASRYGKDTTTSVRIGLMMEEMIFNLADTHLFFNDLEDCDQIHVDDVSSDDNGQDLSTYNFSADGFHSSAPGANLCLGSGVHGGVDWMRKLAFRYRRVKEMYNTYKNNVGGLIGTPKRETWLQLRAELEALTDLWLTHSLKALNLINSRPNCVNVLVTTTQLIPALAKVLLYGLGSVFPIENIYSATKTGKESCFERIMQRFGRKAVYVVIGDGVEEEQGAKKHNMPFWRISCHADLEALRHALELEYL
A 1536 well format, fluorescence based qHTS assay was developed and used to target the phosphatase activity of Eya2 (AID 488837). Inhibitors found against Eya2 could serve as potential therapeutic tools to inhibit Six1-mediated breast tumorigenesis and to increase the efficiency of radiation and certain chemo therapy. This assay assessed the activity of the primary screen cherry-picked compounds against Eya2. Inhibition is the desired outcome for this assay.
NIH Chemical Genomics Center [NCGC]
NIH Molecular Libraries Probe Centers Network [MLPCN]
Assay Submitter (PI): Rui Zhao, University of Colorado Denver
Eya2 enzyme and 3-O-methyl-fluorescein phosphate (OMFP) substrate working solutions were reconstituted in the buffer reagent consist of 50 mM HEPES pH 7.5, 50 mM NaCl, […], 0.05% BSA and 1 mM DTT. One and a half microliter of 0.2 uM Eya2 working solution was dispensed in a 1536 well Greiner plate (black, medium bind). Twenty-three nanoliter of test compounds and control compound EGTA was transferred to the assay plate using the Kalypsys robotic system equipped with a 1536 pin head. The plate was incubated at room temperature for 10 minutes. One and a half microliter of the 50 uM the OMFP substrate was then dispensed to the assay plate and incubated at room temperature for additional 10 min. The fluorescence signal was read using the PerkinElmer ViewLux plate reader using a 485 nm excitation and 525 nm emission filters. The data was normalized to the positive control for maximum inhibition and DMSO treated wells as negative control.
In the case of `CN1C(=O)/C(=C2\SC(=S)N(NC(=O)c3cccnc3)C2=O)c2ccccc21`, the Potency is 9.53 µM (active). Take `CCOc1ccc(C2C3=C(Nc4nc(N)[nH]c(=O)c42)c2ccccc2C3=O)cc1` (stereo not given): the Potency is 2.69 µM (active). Next, `O=C(/C=C\c1ccccc1)Oc1cccc2cccnc12`: 7.57 µM (active); `O=C(CSc1ccc(-c2ccccn2)nn1)Nc1cccc(F)c1`: 3.79 µM (active). Next, `CCOC(=O)C(C)N1C(=O)S/C(=C\c2ccc(-c3ccccc3C(=O)O)o2)C1=O` (stereo not given): 19 µM (active); `NC(=O)C1CCN(CC(=O)Nc2ccc3c(c2)OCO3)CC1`: “inactive”; `O=C1C=CC(=O)c2c(O)c(N3CCN(CCOCCO)CC3)c(Br)c(O)c21`: 13.5 µM (active). As for `CC(C(=O)c1ccc(Br)cc1)[n+]1cccc2ccccc21` (stereo not given), the Potency result is “inactive”. Turning to `Cc1cc(NC(=O)c2cccc(N3C(=O)CCC3=O)c2)no1`, the Potency result is “inactive”. Next, `O=c1c(O)c(-c2ccc(O)cc2O)oc2cc(O)cc(O)c12`: 8.49 µM (active); `CC1(C)CC(=O)C(C2C3=C(CC(C)(C)CC3=O)Oc3c(Br)cc(Br)cc32)=C(O)C1` (stereo not given): 3.79 µM (active); `COc1ccc(CCn2c(=N)c(C(=O)NCc3ccco3)cc3c(=O)n4ccccc4nc32)cc1OC`: 15.1 µM (active). For the compound `Clc1ccc(-c2ccc(CNCc3ccccn3)o2)cc1`, the Potency is 15.1 µM (active). Regarding `CCOC(=O)c1cc2c(N)c(C(=O)c3ccc(Br)cc3)sc2[nH]c1=O`, the Potency was 1.9 µM (active). As to `O=C(CSc1nnc2c3ccccc3c3ccccc3c2n1)Nc1ccccc1F`, the Potency is 7.57 µM (active). Take `O=S(=O)(c1ccccc1)[C@@]1(c2ccccc2)C[C@@H]2ON=C(c3cccc(-c4ccccc4)c3)[C@@H]2C1`: the Potency result is “inactive”. For the compound `O=C(/C=C/c1ccccc1)Oc1ccc(C(=S)N2CCOCC2)cc1`, the Potency was 1.51 µM (active). For the compound `Cc1ccc(C(=O)Oc2ccc3ccc(=O)oc3c2)cc1`, the Potency was 1.9 µM (active). Next, `O=C1C(Nc2cccc(O)c2)=C(N2CCCCC2)C(=O)c2ccccc21`: 15.1 µM (active); `CCN(CC)C(=O)CC(c1ccc(OC)cc1)c1c(OC)cc(OC)c2ccc(=O)oc12` (stereo not given): “inactive”; `CC1Cc2ccccc2N1NC(=O)c1ccc(Cl)c(S(N)(=O)=O)c1` (stereo not given): “inactive”. On to `O=C(O)CCCCCNS(=O)(=O)c1cccc2c1C(=O)c1ccccc1C2=O`, for which the Potency was 6.01 µM (active). The same measure for `O=C1c2cccc3cccc(c23)C(=O)N1CCCN1CCN(c2ccc(F)cc2)CC1`: 15.1 µM (active); for `CCC(=O)c1cn(CC(=O)Nc2c(C)cccc2C)c2ccccc12`: “inactive”; for `CN1C(=O)NC(c2ccccc2)(C(F)(F)F)S/C1=C(/C#N)c1nnc(N2CCOCC2)n1-c1ccccc1` (stereo not given): “inactive”. `O=S(=O)(O)c1ccc2c(N=Nc3ccc(S(=O)(=O)O)c4ccccc34)c(O)c(S(=O)(=O)O)cc2c1`: the Potency is 7.57 µM (active). `COc1ccc(CNC(=O)C2CCN(S(=O)(=O)c3ccc4nc5c(c(C(=O)O)c4c3)CCCC5)CC2)cc1`: the Potency is 15.1 µM (active).

For `CCOc1ccc(NC(=O)COc2ccc3c(c2)CCC3)cc1OC`, the Potency entry was “inactive”.

With `Cc1ccc(N=Cc2cccc(O)c2O)c(C)c1`, the Potency result was “inactive”. The same measure for `Cc1cnc2c(C)cccc2c1/C=C/c1ccc(N(C)C)cc1`: 6.01 µM (active); for `CCOc1ccccc1C(=O)OCC(=O)Nc1nnc(-c2ccccc2)o1`: 19 µM (active). Next, `Cc1ccc(-n2[nH]c(C)c(C=Nc3ccc(S(=O)(=O)Nc4nccs4)cc3)c2=O)cc1C`: 8.49 µM (active); `C/C(N)=C(/C#N)C(=O)CSc1nnc(Nc2cccc(C)c2)s1`: “inactive”; `COc1cc(OC)c(NC(=O)CN(C)S(=O)(=O)c2ccc(-c3ccc(=O)[nH]n3)s2)cc1Cl`: 4.26 µM (active). On to `Fc1ccc(-c2ccc(CNCc3ccccn3)o2)cc1`, for which the Potency is 19 µM (active).

Turning to `COc1cc(OC)c(OC)cc1/C=C1\C=Cc2ccccc21`, the Potency was 8.49 µM (active). For the compound `O=C(CC1(O)C(=O)Nc2ccccc21)c1ccccc1` (stereo not given), the Potency result was “inactive”. The same measure for `O=C(O)C1=NN(c2cc(Cl)c(S(=O)(=O)O)cc2Cl)C(=O)C1`: 8.49 µM (active). The same measure for `O=C(Nc1cc(S(=O)(=O)N2CCOCC2)ccc1Cl)c1cc(=O)c2ccccc2o1`: “inactive”; for `COc1ccc([C@H]2CC(=O)C=C(c3ccnc4ccc(Cl)cc34)C2)cc1`: “inactive”. As for `Cc1ccc(NC(=O)COc2ccc(S(=O)(=O)N3CCOCC3)cc2)cc1`, the Potency result is “inactive”. The same measure for `CC1CCN(C2=C(NS(=O)(=O)c3ccc(Br)cc3)C(=O)c3ccccc3C2=O)CC1`: 3.79 µM (active). The same measure for `O=c1cc2c(=O)oc3cc(O)c(O)oc3c2c(O)c1O`: 1.2 µM (active); for `O=C(O)c1ccccc1NC(c1ccccc1)c1ccc2cccnc2c1O` (stereo not given): 3.38 µM (active).

For the compound `Cc1cc(C)c2c(/C=C/c3ccc(N(C)C)cc3)ccnc2c1`, the Potency was 9.53 µM (active).

For `COc1cc(OC)c(OC)cc1/C=C/c1nccc2ccccc12`, the Potency was 7.57 µM (active). The same measure for `Cc1ccc(Nc2nnc(SCC(=O)c3c(N)n(C4CC4)c(=O)[nH]c3=O)s2)cc1C`: “inactive”. The same measure for `O=C(NN1C(=O)/C(=C\c2ccc(O)c([N+](=O)[O-])c2)SC1=S)c1ccccc1Cl`: 12 µM (active); for `Cn1cccc1/C=N/N1CCN(Cc2cccc3ccccc23)CC1`: 15.1 µM (active); for `S=C(NCCCc1cnc[nH]1)NCCCN(Cc1ccc(Cl)cc1)c1ccc(-c2ccccc2)cn1`: 16.9 µM (active). The same measure for `N#C/C(=C\c1ccc(OC(=O)c2ccc(Cl)s2)cc1)c1nc2ccccc2[nH]1`: “inactive”; for `CC(C)C(=O)NC(c1ccc(Cl)cc1Cl)c1ccc2cccnc2c1O` (stereo not given): 5.36 µM (active); for `O=C(Nc1ccc(F)cc1)c1ccc2[nH]c(=O)c(=O)[nH]c2c1`: 4.78 µM (active).

For the compound `CNc1c(Br)cc(C(O)C2=CCc3ccccc32)cc1Br` (stereo not given), the Potency result is “inactive”. Next, `Cc1c(CC(=O)NCC(=O)O)c(=O)oc2cc3occ(-c4ccccc4)c3cc12`: 16.9 µM (active); `Cn1c(N)c(C(=O)CSc2nnc(NC3CCCCC3)s2)c(=O)n(C)c1=O`: “inactive”; `Cc1ccc(S(=O)(=O)Nc2c(C)n(C)n(-c3ccccc3)c2=O)cc1C(=O)OC(C)C(=O)N(C)c1ccccc1` (stereo not given): “inactive”.

Turning to `Cc1ccc(C(=O)Oc2ccc(C(=S)N3CCOCC3)cc2)cc1`, the Potency is 1.2 µM (active). The same measure for `CCOc1cc(C=NNC(=O)c2cccc(S(=O)(=O)N3CCCC3)c2)ccc1O`: 6.01 µM (active); for `COc1ccccc1OCC(=O)Nc1ccc(C(=O)Nc2ccccc2C(=O)O)cc1`: 16.9 µM (active); for `CN(C)c1ccc(/C=C2\CCc3cc(N)ccc32)cc1`: 8.49 µM (active). Next, `N#C/C(=C\c1ccc(OC(=O)c2ccc(Br)s2)cc1)c1nc2ccccc2[nH]1`: “inactive”; `O=C(CN1C(=O)/C(=C/c2ccco2)SC1=S)Nc1ccc(C(=O)O)c(O)c1`: 16.9 µM (active). For the compound `Cc1ccc(C(=O)Oc2cc(C)n(C)c(=O)c2)cc1`, the Potency is 1.51 µM (active). The same measure for `NNC(=O)c1nc[nH]c1C(=O)Nc1ccccn1`: 8.49 µM (active); for `O=C(NC1CC1)c1ccc2nc(-c3ccco3)c(-c3ccco3)nc2c1`: 13.5 µM (active). The same measure for `CNc1ccc(C=C2C=Cc3ccccc32)cc1`: 15.1 µM (active); for `COc1cc(NC(=O)CN2C(=O)CSc3ccc(S(=O)(=O)N4CCCC4)cc32)cc(OC)c1`: 5.36 µM (active). The same measure for `CCC(=O)Nc1nc2c(OC)ccc(OC)c2s1`: “inactive”. Consider `O=C(O)c1ccc(Nc2cnc3ccccc3n2)cc1`, for which the Potency result was “inactive”. `Cc1nc([N+](=O)[O-])cn1CC(O)c1ccc2c(c1)OCO2` (stereo not given): the Potency entry was “inactive”.

Take `Cc1cc(C(=O)COC(=O)c2cccnc2Cl)c(C)n1-c1c(C)n(C)n(-c2ccccc2)c1=O`: the Potency entry is “inactive”. With `CCOc1ccc2c(c1)-c1c(ssc1=S)C(C)(C)N2C(=O)CSC1=NCCS1`, the Potency is 16.9 µM (active).

Take `Cc1cccn2c(=O)c3cc(S(=O)(=O)c4ccc(F)cc4)c(=N)n(Cc4ccco4)c3nc12`: the Potency entry was “inactive”.

Turning to `CC(C)(C)C(=O)[C@H]1[C@H](c2ccccc2)[C@@]2(N=C(c3ccccc3)OC2=O)C2c3ccccc3C=NN21` (stereo not given in full), the Potency entry was “inactive”. For the compound `O=C(Cn1c(S(=O)(=O)Cc2ccccc2)nc2ccccc21)N1CCCCC1`, the Potency result is “inactive”. Next, `Cc1ccc(O)c(C(=O)c2cnc3c(c2)c(-c2ccc(F)cc2)c(C#N)c(=O)n3C)c1`: “inactive”; `CN(C)CCNc1ccc2nnn3c4ccc(O)cc4c(=O)c1c23`: 1.69 µM (active). Next, `O=C(NCc1ccccc1)c1ccc2nc(-c3ccco3)c(-c3ccco3)nc2c1`: 8.49 µM (active); `Cc1cccc(-n2c(O)c(C=Nc3ccccc3)c3ccccc3c2=O)n1`: “inactive”; `C[C@@H](NC(=O)c1nc[nH]c1C(=O)N[C@@H](Cc1ccccc1)C(=O)OC(C)(C)C)c1ccccc1`: “inactive”. As for `COc1cc(CNCc2ccc(OC)cc2OC)cc(OC)c1`, the Potency entry was “inactive”. The same measure for `O=C(Oc1ccc(C(=S)N2CCOCC2)cc1Cl)c1ccccc1F`: 8.49 µM (active); for `CN(C)c1ccc(/C=C2\C=Cc3ccccc32)c(Cl)c1`: 6.75 µM (active).

Take `Cc1cccc(N2CC(C(=O)OCC(=O)c3ccc(OC(=O)c4cccs4)cc3)CC2=O)c1C` (stereo not given): the Potency is 9.53 µM (active).

For `Cn1c2ccccc2c2nnc(SCC(=O)Nc3cccc(O)c3)nc21`, the Potency was 13.5 µM (active). For `CCCC(=O)NC(c1ccc(OC)c(OC)c1)c1cc(Cl)c2cccnc2c1O` (stereo not given), the Potency was 2.69 µM (active). As to `Cc1cccc(C)c1Nc1c(-c2ccccn2)nc2ccccn12`, the Potency was 7.57 µM (active).

Turning to `CN1/C(=C\C=C2/SC(=S)NC2=O)C(C)(C)c2ccccc21`, the Potency is 15.1 µM (active). Next, `CCN1C(=O)/C(=C2/C=Cc3ccccc3N2CC)SC1=S`: 3.79 µM (active). The same measure for `O=[N+]([O-])c1ccc(/C=C2\C=Cc3ccccc32)cc1`: 4.78 µM (active). The same measure for `Cn1nc([N+](=O)[O-])nc1Sc1cccc2cccnc12`: 1.9 µM (active). `CC(=O)Nc1ccc2nc(C3CC3)n(Cc3ccc(Cl)cc3)c(=O)c2c1`: the Potency result is “inactive”. Next, `C/C=C/c1ccc(OCCSc2nc(C)cc(=O)[nH]2)c(OC)c1`: 13.5 µM (active).

`CN(C)c1ccc(C=C2C=Cc3ccccc32)cc1`: the Potency is 3.79 µM (active).
